The nature of this assay: qHTS drug screen for cell cycle checkpoint inhibitors in PARPi-resistant BRCA-mutant ovarian cancer cell lines. (AID 1963452). To be noted: PEO1/OlaR viability, CellTiter-Glo luminescence, 96 h, stronger effect = lower value. The procedure, abridged: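 PEO1, PEO4 and PEO1/OlaR ovarian cancer cells, 600 per well, exposed 96 h at 37C to a dilution series. Viability read by CellTiter-Glo luminescence, normalized to DMSO and empty wells; activity summarized as Z-AUC.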
For orientation: In qHTS, concentration-response curves come from the screen itself.

Setting [1] is: measured here: PEO1 parental Z-AUC.

Molecules are shown by their SMILES. Active and inactive are the calls of the source. Calls come from the whole dose curve.

With `Nc1ncnc2c1c(-c1cccc(OCc3ccccc3)c1)cn2C1CC(CN2CCC2)C1` (stereo unspecified), the Z-AUC was -0.485 (inactive). In addition, under setting [1], the Z-AUC was -0.126. Besides, the Z-AUC (measured here: PEO4 Z-AUC) was -0.746.

As for `CC(C)[C@H](O)C(=O)N[C@@H](C)C(=O)N[C@@H]1C(=O)N(C)CCc2ccccc21`, the Z-AUC is -0.413 (inactive). Besides, under setting [1], the Z-AUC is -0.342. Further, the Z-AUC (measured here: PEO4 Z-AUC) is -0.336.

For `C[C@@H]1C[C@H]2[C@@H]3CCC4=CC(=O)C=C[C@]4(C)[C@@]3(F)[C@@H](O)C[C@]2(C)[C@@]1(O)C(=O)CO`, the Z-AUC is 0.337 (inactive). Besides, the Z-AUC under setting [1] was determined as 1.75. In addition, under “measured here: PEO4 Z-AUC”, the Z-AUC came out at 0.58.

As to `C[C@@H](N)c1ccc(C(=O)Nc2ccnc3[nH]ccc23)cc1`, the Z-AUC was 0.345 (inactive). The Z-AUC under setting [1] came to 0.635. Also, where the note is “measured here: PEO4 Z-AUC”, the Z-AUC was found to be 0.729.

As for `CC(C)(C)c1nc(-c2cccc(NS(=O)(=O)c3c(F)cccc3F)c2F)c(-c2ccnc(N)n2)s1`, the Z-AUC is 1.26 (inactive). For the same compound, under setting [1], the Z-AUC amounted to 1. Besides, the Z-AUC (measured here: PEO4 Z-AUC) is 1.01.

Regarding `CC(C)(F)C[C@H](N[C@@H](c1ccc(-c2ccc(S(C)(=O)=O)cc2)cc1)C(F)(F)F)C(=O)NC1(C#N)CC1`, the Z-AUC was -0.727 (inactive). For the same compound, the Z-AUC under setting [1] amounted to 1.36. Further, the Z-AUC (measured here: PEO4 Z-AUC) was determined as 0.322.

For the compound `O=C1CCCC(=O)C1C(=O)c1ccc(C(F)(F)F)cc1[N+](=O)[O-]`, the Z-AUC is 0.835 (inactive). Further, the Z-AUC under setting [1] worked out at 1.44. The Z-AUC (measured here: PEO4 Z-AUC) is 0.656.

As to `Nc1ncnc2c1ncn2[C@@H]1O[C@H](CO)[C@@H](O)[C@@H]1O`, the Z-AUC was 1.52 (inactive). Further, the Z-AUC under setting [1] worked out at 0.934. Further, the Z-AUC (measured here: PEO4 Z-AUC) came out at 0.856.

On to `CCOC(=O)c1c(CSc2ccccc2)n(C)c2cc(Br)c(O)c(CN(C)C)c12`, for which the Z-AUC is 0.838 (inactive). Also, the Z-AUC under setting [1] amounted to 0.193. Also, the Z-AUC (measured here: PEO4 Z-AUC) came to 0.129.

For the compound `Cc1cnc(-c2cc(N3CCN(C(=O)CCS(C)(=O)=O)CC3)ncc2Cl)c(C)c1`, the Z-AUC is 0.449 (inactive). In addition, the Z-AUC under setting [1] turned out to be 1.67. In addition, for the setting “measured here: PEO4 Z-AUC”, the Z-AUC came to 1.63.

Take `N#CC(c1ccnc(NCCc2cccnc2)n1)c1nc2ccccc2s1` (stereo unspecified): the Z-AUC was 1.07 (inactive). Also, the Z-AUC under setting [1] came out at 0.451. Under “measured here: PEO4 Z-AUC”, the Z-AUC was 0.404.

`COc1ccc2nc3cc(Cl)ccc3c(Nc3cc(CN4CCCC4)c(O)c(CN4CCCC4)c3)c2n1`: the Z-AUC is 1.63 (inactive). For the same compound, the Z-AUC under setting [1] was determined as 0.591. The Z-AUC (measured here: PEO4 Z-AUC) is 1.29.

Consider `COc1nccc(-c2c(-c3ccc(F)cc3)ncn2C2CCNCC2)n1`, for which the Z-AUC was 1.19 (inactive). For the same compound, under setting [1], the Z-AUC turned out to be 0.981. Moreover, the Z-AUC (measured here: PEO4 Z-AUC) was 0.889.

Take `CN(C)c1ccc(-c2nc3ncc(Cl)c(N4CCN(CC(=O)Nc5nccs5)CC4)c3[nH]2)cc1`: the Z-AUC was -1.63 (inactive). Further, the Z-AUC under setting [1] was -1.25. The Z-AUC (measured here: PEO4 Z-AUC) is -1.61.

Regarding `COc1ccc(Cn2ccc3ccc(C(=O)NO)cc32)cc1`, the Z-AUC was 1.36 (inactive). The Z-AUC under setting [1] worked out at 1.01. The Z-AUC (measured here: PEO4 Z-AUC) is 1.

As for `NC1(C(=O)N[C@@H](CCO)c2ccc(Cl)cc2)CCN(c2ncnc3[nH]ccc23)CC1`, the Z-AUC is -0.465 (inactive). Also, the Z-AUC under setting [1] amounted to 0.588. Also, the Z-AUC (measured here: PEO4 Z-AUC) was 0.532.

On to `O=C1C(c2c(O)[nH]c3ccccc23)=Nc2ccccc21`, for which the Z-AUC was 0.207 (inactive). In addition, the Z-AUC under setting [1] turned out to be 0.824. Moreover, the Z-AUC (measured here: PEO4 Z-AUC) is 0.396.

For the origin of these results see PubChem BioAssay (NCATS).
